TDP1 cell CPT – qHTS for Inhibitors of human tyrosyl-DNA phosphodiesterase 1 (TDP1): qHTS in cells in presence of CPT | chicken DT40 Tdp1-/-;hTDP1 cells + 20 nM CPT, ATP luminescence, 48 h | Potency, µM (series often up to 46.2 µM), inactives show at the highest dose activity change, negative = growth inhibition, most hits filed as inhibitors | AID 686979, 2013 | 420,000 tested, 12% active; note: nearly all actives have a fitted effect of over 55% in size
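Cell growth measured by CellTiter-Glo luminescence after a minimum 48 h, 37 C compound exposure with 20 nM CPT in Tdp1-knockout DT40 cells stably expressing hTDP1, seeded 400/well; qHTS titration format.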
HT1080 IDH1KD tx – qHTS for induction of synthetic lethality in tumor cells producing 2HG: qHTS for the HT-1080-IDH1KD cell line; 360,000 tested, 2% active; Potency, µM (highest dose often 46.1 µM), without a hit: at the top dose activity, negative = toxicity, most hits filed as cytotoxic; HT-1080 IDH1 knockdown viability, ATP luminescence, 48 h; AID 686971, 2013;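 note: 0% = DMSO wells and -100% = cell-free medium wells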
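HT-1080-IDH1KD cells (IDH1 knocked down), 750/well in RPMI with 5% FBS, treated with compound 48 h at 37 degrees C. Viability by CellTiter-Glo luminescence, normalised to DMSO and no-cell wells; concentration-response curves classed.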
DT40 TDP1 no CPT – qHTS for Inhibitors of human tyrosyl-DNA phosphodiesterase 1 (TDP1): qHTS in cells in absence of CPT; DT40 Tdp1-/- hTDP1 cells, no CPT, ATP luminescence, 48 h; Potency, µM (doses to about 46.2 µM), inactives show at the highest dose activity change, negative = growth inhibition, most hits filed as inhibitors; 420,000 tested, 15% active; AID 686978, 2013; note: nearly all actives have a fitted effect of over 55% in size
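Seeded 400 DT40-hTDP1 cells/well (vehicle DMSO, no 20 nM CPT); pinned compounds; ≥48 hr at 37 °C; CellTiter-Glo luminescence as viability measure.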
KB-V1 cytotox – qHTS assay for MDR1-selective chemotherapeutics: Primary screen using the drug-selected MDR subline cells KB-V1; KB-V1 MDR cells viability, CellTiter-Glo, 72 h; Potency, µM (top dose mostly 46.1 µM), most hits filed as cytotoxic; 400,000 tested, 3.4% active; AID 1347076, 2019; note: nearly all actives have a fitted effect of over 60% in size
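Cytotoxicity via CellTiter-Glo luminescence after 72 h compound exposure at 37 degrees C. Cells: drug-selected KB-V1 line, DMEM phenol-red free plus 10% FBS. Compounds tested at multiple concentrations; normalized data fitted to concentration-effect curves.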
KB-3-1 cytotox – qHTS assay for MDR1-selective chemotherapeutics: Primary screen using the parental adenocarcinoma cell KB-3-1; KB-3-1 viability, CellTiter-Glo ATP luminescence, 72 h; Potency, µM (highest dose often 46.1 µM), usual class: cytotoxic; 400,000 tested, 1.4% active; note: nearly all actives have a fitted effect of over 60% in size
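Parental KB-3-1 viability, qHTS format: 72 h compound exposure, 37 °C; CellTiter-Glo; media-only wells and DMSO plates as controls; concentration-effect fits on corrected data.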
HT1080-NT tox – qHTS for induction of synthetic lethality in tumor cells producing 2HG: qHTS for the HT-1080-NT fibrosarcoma cell line; 360,000 tested, 1.6% active; HT-1080-NT fibrosarcoma viability, CellTiter-Glo ATP luminescence, 48 h; Potency, µM (top dose mostly 46.1 µM), without a hit: at the top dose activity, negative = less viability, actives largely listed as cytotoxic;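 note: NT is the 2HG producing partner of a matched IDH1 knockdown line; 0% = DMSO-treated cells and -100% = media-only wells without cells; nearly all actives have a fitted effect of over 55% in size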
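HT-1080-NT fibrosarcoma cells (2HG-overproducing), 750 cells/well in RPMI with 5% FBS, dosed after 2 h and incubated 48 h at 37C. CellTiter-Glo luminescence normalized to DMSO and no-cell wells; concentration-response curves fitted and classed.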
Active calls of the source: *; i = inactive; u = inconclusive; x = no result given; [ ] = another dose, or the depositor's remark. Rows were chosen to be rich in hits. Some 19% of all compounds tested hit in one or more screens of this group. Calls come from the whole dose curve; as a rule, active = well fitted curve in the direction sought with a large enough effect; inconclusive = small, poorly fitted or top-dose-only effect, or another doubt; inactive = no such curve, though single readings can be large; an effect the other way counts as inactive or inconclusive. Unless noted, % is set by controls: 0 for no effect and ±100 for the full control effect; potency is the fitted concentration of half-maximal effect.

SMILES	TDP1 cell CPT	HT1080 IDH1KD tx	DT40 TDP1 no CPT	KB-V1 cytotox	KB-3-1 cytotox	HT1080-NT tox
c1cnc2nc(-c3ccc4c(c3)OCO4)cn2c1	-13%	u	u	i	i	-19%
COC(=O)Cn1c(CN(C)Cc2ccccc2)nc2c1c(=O)n(C)c(=O)n2C	u	8%	u	u	u	16%
CCN1c2ccccc2NC2N=C(OC)C(c3ccccc3)C21 (stereo unspecified)	12µM*	8.9µM*	13µM*	u	i	11µM*
Cc1ccc(C(=O)N2CCC3(CC2)Oc2ccc(Cl)cc2C(=O)C32CC(c3ccc(Cl)cc3)=NO2)s1 (stereo unspecified)	-3%	3%	1%	i	i	4%
N#CC(c1ccccc1O)N1N=C(c2ccccc2)CC1c1ccccc1 (stereo unspecified)	18µM*	3%	10µM*	i	i	6%
Cc1oc2ncn(CC(C)C)c(=O)c2c1C(=O)NC(C)c1ccccc1 (stereo unspecified)	21µM*	x	21µM*	u	i	x
COc1ccc(NC(C)=O)cc1NS(=O)(=O)c1ccc2c(c1)OCCO2	-4%	-6%	5%	i	u	-2%
Fc1cccc(Cc2c(-c3ccc(Cl)cc3)nc3ccc(Br)cn23)c1	u	0%	16µM*	i	i	7%
CCOc1ccc(CC(=O)NCc2ccc3c(c2)CCN3C(=O)c2ccccc2)cc1OCC	16µM*	x	u	i	i	x
CC(CN1CCOCC1)OC(=O)c1ccc(Br)cc1 (stereo unspecified)	0.92µM*	u	0.65µM*	u	u	u
COc1cc(OC)c(OC)cc1/C=C/c1nc2cc3ccccc3cc2c(=O)n1-c1ccc(Cl)cc1	13µM*	x	16µM*	u	i	x
CCOC(=O)c1c(C)nc2ccccc2c1-c1ccccc1	u	-16%	18µM*	u	i	-3%
CCN1CCN(CCCNC(=O)Cn2nc(C)n3c(cc4cc(C)ccc43)c2=O)CC1	-12%	x	-23%	x	x	x
Cn1c(SCC(=O)O)nc2sc3c(c2c1=O)CCC3	-14%	-1%	-16%	u	i	-5%
CSc1cccc(NC(=O)/C=C/c2cccc(Cl)c2)c1	u	-15%	u	18µM*	u	-16%
COc1cc(C)c(Br)cc1S(=O)(=O)NCc1ccncc1	10µM*	u	9.2µM*	i	i	0%
Cc1ccc(C)c(NC(=O)c2sc(Cl)nc2-c2ccccc2)c1	u	11%	u	i	i	9%
O=C(NC1CCCC1)C(C1CC1)n1c(C2CC2)nc2ccccc21 (stereo unspecified)	8%	1%	-18%	u	i	14%
CCOc1ccc(CCNC(=O)CCCc2nnc3n(CC)c(=O)c4sccc4n23)cc1OCC	-27%	x	u	i	i	x
O=C(Cc1csc(Nc2nc(=S)[nH]c3ccccc23)n1)NCCCN1CCN(c2ccccc2F)CC1	8.2µM*	21µM*	15µM*	15µM*	u	21µM*
Cc1nc2c(C(=O)N3CCCCC3)cnn2c(C)c1Cc1ccccc1F	u	-14%	16µM*	u	i	3%
Cc1cc2nc(-c3ccc(SCc4ccc(C#N)cc4)nc3)[nH]c2cc1C	u	u	23µM*	i	i	u
CC(C)(C)C1CCC2(CC1)SCC(=O)N2c1ccccc1 (stereo unspecified)	u	-5%[9.24 µM]	u	i	i	-1%
CN(CC1CCCN(CCc2ccccc2F)C1)C(=O)c1cc2ccccc2o1 (stereo unspecified)	u	-3%	u	i	i	-3%
